# High-throughput results: PubChem BioAssay, National Center for Advancing Translational Sciences (NCATS)
# Abeta rescue: compounds reversing amyloid beta toxicity in yeast | Potency, µM (series often up to 46.1 µM), most hits filed as activators | yeast expressing A-beta42, growth rescue, OD600, 48 h; response scale: 0% DMSO, 100% iron-clioquinol control | hit rate 0.063% among 410,000; note: nearly all actives have a fitted effect of over 55% in size
#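 Yeast A-beta toxicity model in growth medium with pinned compounds, 48 h at 30 C; growth read as absorbance at 600 nm. Normalized to FeCl3/clioquinol equimolar mix (positive) and DMSO (negative).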
# aSyn yeast inh: rescues yeast growth from alpha-synuclein toxicity. Yeast expressing alpha-synuclein, growth rescue, BacTiter-Glo, 24 h. Potency, µM (highest dose often 46.1 µM), for the others: top-dose growth rescue (activation), hits mostly activators. hit rate 0.14% among 370,000. AID 652106; note: % of control where 0% means no effect; nearly all actives have a fitted effect of over 65% in size
#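 Readout is rescue of growth in alpha-synuclein-expressing yeast, so inhibitors of toxicity appear as activators. Growth after 24 hr at 30 deg C in galactose medium is quantified by luminescence.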
# TDP-43 yeast inh: TDP-43 toxicity inhibition in yeast; TDP-43 expressing yeast growth rescue, BacTiter-Glo, 24 h; Potency, µM (series often up to 46.1 µM), for the others: at the highest dose growth rescue (activation), most hits filed as activators; hit rate 1.8% among 410,000; AID 652104; note: % of control where 0% means no effect; nearly all actives have a fitted effect of over 50% in size
#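 Galactose-induced TDP-43 yeast, OD600=0.02, compound pinned; 24 hr, 30 deg C; BacTiter-Glo luminescence for growth. Inhibitors of TDP-43 toxicity read as activators.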
# FUS yeast rescue: suppressors of FUS proteinopathy in yeast; S. cerevisiae FUS-expressing, growth rescue, OD600, 24 h; Potency, µM (top dose mostly 76.6 µM), hits mostly activators; hit rate 0.24% among 390,000;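 note: plate controls were DMSO vehicle for no effect and reference control for full effect; nearly all actives have a fitted effect of over 55% in size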
#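 Toxicity suppression screen in FUS-yeast. Cells induced with 2% galactose, starting OD 0.005, treated 24hr at 30C with compounds at multiple final concentrations; growth by OD600.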
# Numbers without * were called inactive; i = inactive; ? = inconclusive; nt = not tested or not shown; [ ] = dose if it differs, or a comment. An excerpt weighted towards active compounds, which were near 2.1% of everything screened. Calls come from the whole dose curve; as a rule, active = well fitted curve in the direction sought with a large enough effect; inconclusive = small, poorly fitted or top-dose-only effect, or another doubt; inactive = no such curve, though single readings can be large; an effect the other way counts as inactive or inconclusive. Potency is the fitted concentration of half-maximal effect.
SMILES,Abeta rescue,aSyn yeast inh,TDP-43 yeast inh,FUS yeast rescue
CCCCN1CCc2c([nH]c3ccccc23)C1=O,i,8.1%,21.9%,i
Cc1cccc(COCC(Cc2ccccc2)N2CCN(C(=O)c3cccc(Cl)c3)CCC2=O)c1 (stereo not given),i,?,20.0%,?
Cc1cc(NC(=O)CSc2cc(Cl)ccc2Cl)n(-c2ccccc2)n1,i,15.8%,12.6µM*,i
CCCCS(=O)(=O)c1oc(-c2cccs2)nc1S(=O)(=O)c1ccc(F)cc1,i,nt,22.4µM*,i
COc1ccc(OC)c(NC(=O)Nc2c(O)ccc3ccccc23)c1,i,-0.2%,17.4%,i
Cc1ccc(S(=O)(=O)N2CC[C@@]3(Cc4ccccc4)Cc4ccccc4C[C@@H]23)cc1,nt,nt,nt,i
O=C(COc1ccc2ccccc2c1)N1c2ccccc2Sc2ccccc21,i,5.0%,-18.6%,?
Cc1ccc(-c2ccnc3nc(-n4cccc4)nn23)o1,i,-3.3%,35.5µM*,i
CCOC(=O)C1=C(C)NC(C)=C(C(=O)OC)C1c1cccc([N+](=O)[O-])c1 (stereo not given),i,20.1%,35.5µM*,i
Cc1cccc(NC(=O)Cn2nnc(-c3ccccc3F)n2)c1C,nt,nt,nt,i
N#Cc1ccc(CSc2nc3sc4c(c3c(=O)n2-c2ccc(Br)cc2)CCCC4)cc1,nt,nt,nt,i
Cc1cc(NC(=O)Nc2cc(C)nn2-c2ccccc2)n(-c2ccccc2)n1,i,-1.0%,10.2%,i
O=C1CN(c2ccccc2)C(=O)N1,i,-0.8%,-9.3%,i
Cc1oc(-c2ccccc2Cl)nc1CS(=O)CC(=O)N1CCN(c2cccc(C(F)(F)F)c2)CC1 (stereo not given),i,nt,?,25.1µM*
CCc1cc(=O)oc2cc(OCC(=O)OC)c(Cl)cc12,i,0.8%,11.2µM*,i
Cc1cccc(NC(=O)C2CCCN(c3nnc(-n4cccc4)s3)C2)c1C (stereo not given),nt,nt,nt,i
CCOC(=O)CC[C@H]1CC[C@]2(CCCN(C(=O)C3CCCC3)C2)O1,nt,nt,nt,i
Cn1c(SCc2nc(-c3ccc(Cl)cc3)no2)nnc1-c1ccco1,i,5.2%,12.6µM*,i
O=S(=O)(NCCc1ccncc1)c1ccc(Br)cc1,i,-1.4%,6.4%,i
COc1ccc(/C=C/C(=O)c2cc(F)ccc2OC(=O)c2ccccc2)cc1OC,i,13.6%,12.6µM*,i
N#Cc1ccc(Nc2nc(-c3ccccc3)cs2)cc1,i,0.3%,3.16µM*,i
Cc1ccc(/C(N)=N/OC(=O)N2CCOCC2)cc1,i,-12.4%,8.4%,i
COC(=O)c1cc(Cl)cc2c(C)c(C3(O)CCCCC3)[nH]c12,i,?,35.5µM*,i
Cc1nn(C)c(C(=O)Nc2ccc(S(=O)(=O)NC34CC5CC(CC(C5)C3)C4)cc2)c1Br,?,22.4µM*,4.2%,i
O=C(/C=C/c1cccc([N+](=O)[O-])c1)c1ccc([N+](=O)[O-])o1,i,-77.3%,-91.1%,i
SMILES,Abeta rescue,aSyn yeast inh,TDP-43 yeast inh,FUS yeast rescue
CN(N)c1nc(-c2ccccc2)cc(-c2ccccc2)n1,i,-4.4%,11.2µM*,i
CCc1ccc(NC(=O)c2cc(C(C)=O)n3ccccc23)cc1,i,nt,11.2µM*,i
Brc1ccc(-c2csc(N3CCC(c4nn[nH]n4)CC3)n2)cc1,nt,nt,nt,i
Cc1cc(C)nc(SC2=CS(=O)(=O)c3ccccc32)n1,i,3.4%,26.1%,i
COc1cccc(N2CC(NC(=O)CCCc3ccccc3)CC2=O)c1 (stereo not given),i,nt,13.2%,i
CCOc1ccc2nc(N3C(=O)C(O)=C(C(=O)c4ccco4)C3c3ccco3)sc2c1 (stereo not given),i,-8.7%,-7.1%,i
COc1ccc(/C=N/NC(=O)c2ccoc2C)cc1COc1ccc(Cl)cc1,?,15.0%,14.1µM*,?
CN1C(=S)N(c2cccnc2)C(=O)/C1=C\c1ccc(N(C)C)cc1,i,-11.3%,-9.9%[9.22 µM],?
O=C1c2ccccc2C(=O)c2c1oc(C(F)(F)F)c2C(=O)c1ccccc1,i,-48.7%,3.55µM*,nt
Cc1nc(N2CCC(C)CC2)c2c(C)c(C(=O)Nc3ccc4c(c3)OCCO4)sc2n1,i,2.9%,7.08µM*,i
Cc1cc2cc3c(cc2n2c(SCC(=O)Nc4nc(-c5ccccc5)cs4)nnc12)OCO3,nt,nt,nt,i
Cc1ccc(C)c2nc3sc(C(=O)O)cc3cc12,i,-70.7%,14.1µM*,i
